This is an account of results in PubChem BioAssay.

Chain of Dickkopf-related protein 1 (Homo sapiens) (O94907 whole entry, looked up): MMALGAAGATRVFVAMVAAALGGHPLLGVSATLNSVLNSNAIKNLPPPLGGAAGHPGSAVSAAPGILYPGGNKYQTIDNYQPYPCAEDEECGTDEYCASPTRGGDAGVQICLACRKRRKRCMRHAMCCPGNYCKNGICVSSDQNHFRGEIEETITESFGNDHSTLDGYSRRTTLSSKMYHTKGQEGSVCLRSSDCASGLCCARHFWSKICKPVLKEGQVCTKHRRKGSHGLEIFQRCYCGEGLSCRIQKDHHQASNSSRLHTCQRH

The first test concerns the target Dickkopf-related protein 1 (Homo sapiens) (UniProt O94907). Description: small molecules binding DKK1 protein – biochemical, small-molecule microarray, 635 nm fluorescence scan, primary screen (AID 1106).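 Note: score merges emission near 667 nm with signal to noise over three replicate slides.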 The following applies: higher = more signal.
Molecule `CCOc1cc(C(O)C2C=CC3C(=O)N(C4CCCCC4)C(=O)C3N2Nc2ccc(OC)cc2)ccc1O` (stereo unspecified) yielded a composite z-score of 0.105.
Regarding `COCCOC(=O)N1C(=O)[C@@]2(c3cc(C#Cc4ccc(OC)cc4)ccc31)[C@H](C(=O)N1CCCCCCC1)[C@H]1C(=O)O[C@H](c3ccccc3)[C@H](c3ccccc3)N1[C@@H]2c1ccc(O)cc1`, the composite z-score came out at 0.567.
On the same count and under the same terms, in the case of `C=C(C(=O)CC[C@H](OC(=O)c1cccnc1)c1ccc(CO)o1)C(C)C` it was 0.603.
`COC(=O)[C@H](Cc1ccccc1)N1CC(/C=C/C2CC2)=C[C@@H]1[C@@H](O)Cc1ccccc1` returned a composite z-score of 1.2.
For `COC(=O)[C@@]1(Cc2ccc(OC)cc2)[C@H]2c3cc(C(=O)N(C)C)n(Cc4nc5ccccc5[nH]4)c3C[C@H]2CN1C(=O)c1ccccc1`, the composite z-score was -0.463.
In turn, `CN(C)C(=O)[C@]1(CCC(=O)OC(C)(C)C)N=C(c2ccc(OCCCO)cc2)O[C@@H]1c1ccccc1` registered a composite z-score of -0.136.
Still for that read-out and setting: under `COCCOC(=O)N1C(=O)[C@@]2(c3cc(C#CC4(O)CCCCCC4)ccc31)[C@H](C(N)=O)[C@H]1C(=O)O[C@H](c3ccccc3)[C@H](c3ccccc3)N1[C@@H]2c1ccccc1OCCO` stands 0.974; under `Cc1ccc(S[C@]2(C(=O)NCC(F)(F)F)CC(=O)N(Cc3ccccc3)[C@@H]2c2ccc(CO)cc2)cc1`, -1.32.
On to `COCCCNC(=O)[C@@]1(Sc2ccc(C)cc2)CC(=O)N(C2Cc3ccccc3C2)[C@@H]1c1ccc(CO)cc1I`, for which the composite z-score is -1.77.
Molecule `C=CC[C@]1(C(=O)N(C)C)N=C(c2ccc(OCCCO)cc2)O[C@H]1c1ccccc1N=[N+]=[N-]` had a composite z-score of -0.367.
`CCOC(=O)C1=CC[C@@H](c2ccccc2C(F)(F)F)N(S(=O)(=O)c2ccc(C)cc2)C1` came in with a composite z-score of -0.144.
The molecule `CC(C)C(O)C1C=CC2C(=O)N(C)C(=O)C2N1N(c1ccccc1)c1ccccc1` (stereo unspecified) had a composite z-score of -1.07.
Molecule `CCOC(=O)C1=CC[C@@H](c2ccc([N+](=O)[O-])cc2)N(S(=O)(=O)c2ccc(C)cc2)[C@H]1c1ccccc1` displayed a composite z-score of 0.293.
In turn, `[N-]=[N+]=NCc1ccccc1C[C@@]1(C(=O)N2CCCCC2)N=C(c2ccc(OCCCO)cc2)O[C@@H]1c1ccccc1N=[N+]=[N-]` registered a composite z-score of -0.276.
The molecule `C=C(/C(=C/C[C@@H](OC(=O)c1ccncc1)c1ccccc1OCCO)c1cc(C(=O)OC)ccc1OC)C(C)C` gave a composite z-score of 0.328.
Molecule `COCCOC(=O)N1C(=O)[C@@]2(c3cc(C#CC4(O)CCCCCC4)ccc31)[C@H](C(N)=O)[C@H]1C(=O)O[C@H](c3ccccc3)[C@H](c3ccccc3)N1[C@@H]2c1ccc(O)cc1` showed a composite z-score of 0.489.

The next test concerns Inhibin beta A chain (activin A). Description: small molecules binding activin A – biochemical, small-molecule microarray, 635 nm fluorescence scan, primary screen (AID 1107).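 Note: mouse activin A protein probed at 4.33 µg/mL on printed slides; score merges bound-protein fluorescence near 667 nm with spot signal-to-noise.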 The settings on record: INHBA, higher = more signal.
As for `COC(=O)[C@@]1(Cc2ccccc2)[C@H]2c3cc(C(=O)N4CCCC4)[nH]c3C[C@H]2CN1C(=O)c1ccccc1`, the composite z-score was found to be 0.916.
Take `O=C(O)[C@H](Cc1ccccc1)n1cc(-c2ccccn2)nn1`: the composite z-score is 0.325.
Still for that read-out and setting: under `O=C1O[C@@H](c2ccccc2)[C@@H](c2ccccc2)N2[C@@H](c3ccccc3OCCO)[C@]3(C(=O)Nc4ccc(C#CCCO)cc43)[C@@H](C(=O)N3CCN(c4ncccn4)CC3)[C@H]12` stands -0.055; under `COc1ccc([Si](C)(C)[C@@H]2[C@@H](CCO)O[C@]3(C(=O)N(Cc4cccc(N5C(=O)c6ccccc6Oc6ccccc65)c4)c4ccccc43)[C@H]2C)cc1`, 0.233.
The same measure, in the same setting: in the case of `CN(C)CCCN1C(=O)[C@@]2(c3ccc([N+](=O)[O-])cc3)CC(=O)N(CC34CC5CC(CC(C5)C3)C4)[C@@H]2c2ccc(CO)cc21` it was 0.144.
Turning to `C[C@]12C(=O)N(CCCCCCO)[C@@H]3C(=O)N(c4ccc(Cl)cc4)CC=CC31O[C@@H]1/C=C\CCCOC(=O)C12` (stereo partly specified), the composite z-score stood at 1.05.
On the same count and under the same terms, in the case of `CC1CC/C=C\[C@H]2OC34C=CCN(c5ccc6ccccc6c5)C(=O)[C@H]3N(C(CO)C(C)C)C(=O)[C@@H]4C2C(=O)O1` (stereo partly specified) it was 1.2; in that of `O=C1O[C@@H](c2ccccc2)[C@@H](c2ccccc2)N2[C@@H](c3ccc(O)cc3)[C@]3(C(=O)Nc4ccc(C#CC5=CCCCC5)cc43)[C@@H](C(=O)N3CCN(c4ncccn4)CC3)[C@H]12`, -0.0915.
`C[C@H]1ON(c2ccc(C(=O)OC(C)(C)C)cc2)[C@@H](c2ccc(O)cc2)[C@@H]1C(=O)N1C(=O)OC[C@@H]1c1ccccc1` returned a composite z-score of -0.0428.
`CCOC(=O)C[C@H]1[C@H](OC(=O)Cc2ccc3c(c2)OCO3)[C@@H](NC(=O)C2CCCCC2)c2cc(OCCCO)ccc2N1C(=O)c1ccc2ccccc2n1` showed a composite z-score of 0.0341.
`CN1C(=O)C2C=CC(C(O)c3c(F)cccc3Cl)N(Nc3ccccc3)C2C1=O` (stereo unspecified) displayed a composite z-score of 0.909.
Consider `COCCCNC(=O)[C@]1(Cc2ccccc2CN=[N+]=[N-])N=C(c2ccc(OCCCO)cc2)O[C@@H]1c1ccccc1`, for which the composite z-score amounted to 0.493.
Molecule `[N-]=[N+]=NCc1ccccc1C[C@@]1(C(N)=O)N=C(c2ccc(OCCCO)cc2)O[C@@H]1c1ccccc1CN=[N+]=[N-]` registered a composite z-score of 0.764.
The same measure, in the same setting: under `COC(=O)[C@@]1(Cc2ccc(OC)cc2)[C@H]2c3cc(C(=O)N4CCCC4)n(CCc4cc5ccccc5[nH]4)c3C[C@H]2CN1C(=O)c1ccccc1` stands 0.881.
In the case of `COCCOC(=O)N1C(=O)[C@@]2(c3cc(C#Cc4ccc(OC)cc4)ccc31)[C@H](C(=O)NC[C@H](O)c1ccccc1)[C@H]1C(=O)O[C@H](c3ccccc3)[C@H](c3ccccc3)N1[C@@H]2c1ccc(O)cc1`, the composite z-score is 0.033.
`C=CC[C@@]12N=C(c3ccc(OCCCO)cc3)O[C@@H]1c1ccccc1N(CCS(=O)(=O)c1ccccc1)C2=O` had a composite z-score of 1.23.
`C=CCN1C(=O)[C@]2(CC=C)N=C(c3ccc(OCCCO)cc3)O[C@@H]2c2ccccc21` came in with a composite z-score of 1.38.
In turn, `Cc1ccc(S[C@]2(C(=O)NCC(C)C)CC(=O)N(Cc3ccccc3Cl)[C@@H]2c2ccc(CO)cc2I)cc1` registered a composite z-score of 0.67.
`COc1ccccc1CN1C(=O)c2ccccc2[C@](Cc2ccccc2I)(C(=O)NC(C)C)[C@@H]1c1ccc(CO)cc1` showed a composite z-score of -0.0084.
Turning to `CCOc1cc(C(O)C2C=CC3C(=O)N(C4CCCCC4)C(=O)C3N2Nc2ccc(OC)cc2)ccc1O` (stereo unspecified), the composite z-score worked out at 0.959.
On the same count and under the same terms, in the case of `COCCOC(=O)N1C(=O)[C@@]2(c3cc(C#Cc4ccc(OC)cc4)ccc31)[C@H](C(=O)N1CCCCCCC1)[C@H]1C(=O)O[C@H](c3ccccc3)[C@H](c3ccccc3)N1[C@@H]2c1ccc(O)cc1` it was 1.35; in that of `C=C(C(=O)CC[C@H](OC(=O)c1cccnc1)c1ccc(CO)o1)C(C)C`, 0.935.
The molecule `COC(=O)[C@H](Cc1ccccc1)N1CC(/C=C/C2CC2)=C[C@@H]1[C@@H](O)Cc1ccccc1` gave a composite z-score of 0.142.
In the case of `COC(=O)[C@@]1(Cc2ccc(OC)cc2)[C@H]2c3cc(C(=O)N(C)C)n(Cc4nc5ccccc5[nH]4)c3C[C@H]2CN1C(=O)c1ccccc1`, the composite z-score was 0.777.
On the same count and under the same terms, under `CN(C)C(=O)[C@]1(CCC(=O)OC(C)(C)C)N=C(c2ccc(OCCCO)cc2)O[C@@H]1c1ccccc1` stands 0.12.
Same read-out and setting: in the case of `COCCOC(=O)N1C(=O)[C@@]2(c3cc(C#CC4(O)CCCCCC4)ccc31)[C@H](C(N)=O)[C@H]1C(=O)O[C@H](c3ccccc3)[C@H](c3ccccc3)N1[C@@H]2c1ccccc1OCCO` it was -0.505; in that of `Cc1ccc(S[C@]2(C(=O)NCC(F)(F)F)CC(=O)N(Cc3ccccc3)[C@@H]2c2ccc(CO)cc2)cc1`, -0.0219.
With `COCCCNC(=O)[C@@]1(Sc2ccc(C)cc2)CC(=O)N(C2Cc3ccccc3C2)[C@@H]1c1ccc(CO)cc1I`, the composite z-score amounted to 0.388.
In the case of `C=CC[C@]1(C(=O)N(C)C)N=C(c2ccc(OCCCO)cc2)O[C@H]1c1ccccc1N=[N+]=[N-]`, the composite z-score came to 0.889.
Take `CCOC(=O)C1=CC[C@@H](c2ccccc2C(F)(F)F)N(S(=O)(=O)c2ccc(C)cc2)C1`: the composite z-score stood at 0.685.
`CC(C)C(O)C1C=CC2C(=O)N(C)C(=O)C2N1N(c1ccccc1)c1ccccc1` (stereo unspecified) returned a composite z-score of 1.7.
As for `CCOC(=O)C1=CC[C@@H](c2ccc([N+](=O)[O-])cc2)N(S(=O)(=O)c2ccc(C)cc2)[C@H]1c1ccccc1`, the composite z-score was 0.521.
For `[N-]=[N+]=NCc1ccccc1C[C@@]1(C(=O)N2CCCCC2)N=C(c2ccc(OCCCO)cc2)O[C@@H]1c1ccccc1N=[N+]=[N-]`, the composite z-score was 1.19.
Consider `C=C(/C(=C/C[C@@H](OC(=O)c1ccncc1)c1ccccc1OCCO)c1cc(C(=O)OC)ccc1OC)C(C)C`, for which the composite z-score was found to be 0.787.
For `COCCOC(=O)N1C(=O)[C@@]2(c3cc(C#CC4(O)CCCCCC4)ccc31)[C@H](C(N)=O)[C@H]1C(=O)O[C@H](c3ccccc3)[C@H](c3ccccc3)N1[C@@H]2c1ccc(O)cc1`, the composite z-score was determined as 0.496.
